Bioassay records (PubChem BioAssay)
A selection follows.
aSyn UTR act: Activators via SNCA 5'UTR binding, MLPCN. alpha-synuclein 5'UTR reporter, activators screen. activity score, % (tested at 7.5 µM), hits read low. 7.1% of 300,000 active; in the data active = activity score below about -60%
* hit, by the source's call.

SMILES | aSyn UTR act
O=C(/C=C/c1ccco1)Nc1ccc2nn(-c3ccccc3)nc2c1 | -209.2*
O=C(Nc1cccc(F)c1)c1c(O)c2ccccc2[nH]c1=O | -140.5*
Cc1ccccc1C(=O)N1CCN(c2ccc(NC(=O)c3ccc([N+](=O)[O-])o3)cc2)CC1 | -167.8*
CC1=NN(C(N)=S)C(=O)C1N=Nc1ccc(C)cc1C (stereo not given) | -102.5*
COc1ccc(NC(=O)c2ccc3c(c2)OCO3)cc1Cl | -144.8*
CCOC(=O)N1CCN(S(=O)(=O)c2ccc(C(=O)NNc3nc4cc(C)cc(C)c4s3)cc2)CC1 | 66.0
COc1ccc(C(=O)Nc2cccc(N(C)S(C)(=O)=O)c2)cc1OC | -168.1*
Cc1cc2[nH]c3ccccc3c2c(C)n1 | -85.1*
O=C(Nc1nccs1)c1ccc(COc2c(F)c(F)cc(F)c2F)cc1 | -107.3*
COc1ccc(/C=N/NC(=O)c2ccc[nH]2)cc1 | -147.1*
O=C1NC(=O)/C(=C\c2ccc(O)cc2O)S1 | -77.4*
COc1ccc(NC(=O)CSc2ccccn2)cc1 | -78.7*
O=C(COc1ccccc1Cl)Nc1cc(Cl)ccc1O | -185.1*
CN(C)c1ccc(NC(=O)/C=C/c2c(Cl)cccc2Cl)cc1 | -80.1*
Cc1cc(=O)[nH]c(SCCOc2ccc3c(c2)CCC3)n1 | -107.5*
CCCOC1CCCN(C(=O)CCc2nnc(Cc3cccc(C)c3)o2)C1 (stereo not given) | -163.6*
Cc1cc(C)c2c(c1)/C(=N\N=c1\sc3ccccc3n1C)C(=O)N2 | -106.7*
CCCCCCc1cc2cc(C(=O)Nc3cccc(OC)c3)c(=O)oc2cc1O | 62.8
O=C1C2C3C=CC(C3)C2C(=O)N1c1ccc(-c2nc3ccccc3o2)cc1 (stereo not given) | -152.0*
O=C(c1cc(-c2ccc(O)cc2)on1)N1CCCCCC1 | -94.4*
Cc1c(C(=O)Nc2ccccc2)sc2nc[nH]c(=O)c12 | -72.0*
Cc1cccc(N=Nc2cnc(N)s2)c1 | -109.1*
CC(=O)Nc1nc(C)c(-c2nc3ccc([N+](=O)[O-])cc3[nH]2)s1 | -81.0*
O=C(Nc1ccc(Cl)cc1)Nc1cccc2nsnc12 | -125.8*
CCn1cc(C(=O)NC(=S)Nc2ccccc2[N+](=O)[O-])cn1 | -94.1*
SMILES | aSyn UTR act
COc1ccc(/C=C2\CCC/C(=C\c3ccc(OC)c(OC)c3OC)C2=O)c(OC)c1OC | -71.4*
CCSc1nnc(Nc2ccccc2)s1 | -98.9*
CCOC(=O)c1ccc(-c2cccc(C(F)(F)F)c2)nc1C | -122.3*
COc1ccc(NC(=O)Nc2ccc(Br)cn2)cc1 | -146.1*
COc1ccc2cc(/C=C/C(=O)c3ccco3)c(Cl)nc2c1 | -78.0*
N#CCN1CCN(CC(=O)Nc2ccc(OCc3ccccc3)cc2)CC1 | -62.4*
CSc1ccc(/C=N/NC(=O)c2ccccc2Cl)cc1 | -109.2*
C(=N\N=C\c1ccccc1)/c1ccccc1 | -95.7*
COc1ccc(/C(N)=N/OC(=O)C2CCCCC2)cc1 | -131.1*
Cc1ccccc1NC(=O)c1cccc2nccnc12 | -74.4*
CC(C)(C)c1ccc(CN2C3=NCCCN3c3ccccc32)cc1 | -62.0*
O=C(O)c1ccc(/C=N/N2CCN(c3ccccc3)CC2)cc1 | -207.0*
Cc1cc(C)n(CCC(=O)N/N=C/c2c(O)ccc3ccccc23)n1 | 73.3
Cc1nc2ccc(NC(=O)c3sccc3C)cc2s1 | -163.7*
Cc1ccc2c(CC(=O)Nc3sccc3C(N)=O)coc2c1 | -183.1*
Cc1ccc2nc(-c3ccncc3)[nH]c2c1 | -120.4*
Cc1cccc(-c2noc(-c3ccc(Cl)cc3[N+](=O)[O-])n2)c1 | -150.6*
CCOC(=O)c1sc(Nc2cccc(Cl)c2)nc1C | -102.0*
COc1cccc2cc(CC(=O)c3ccc(C)cc3C)c(=O)oc12 | -185.0*
COc1cccc(C(=O)O/N=C(\N)c2ccc(C)cc2)c1 | -211.2*
Cc1ccc(C(=O)Nc2ccc3nc(C)sc3c2)s1 | -206.4*
COc1ccc2nc(NC(=O)CSc3ccccc3)sc2c1 | -128.2*
CCc1ccc(NC(=O)c2n[nH]c(=O)c3ccccc23)cc1 | -84.0*
Cc1ccc(C(=O)CCC(=O)Nc2ccccc2F)cc1 | -97.9*
CC(=O)c1ccc(N2CCN(C(=O)c3ccco3)CC2)c(F)c1 | -97.5*
SMILES | aSyn UTR act
CCOc1ccc(NC(=O)Nc2ccon2)cc1 | -116.5*
O=C1CCCC/C1=C\Nc1ccc(Cl)cn1 | -115.7*
O=C(NC(=S)Nc1ccccc1O)c1ccccc1Cl | -126.9*
Oc1ccccc1/C=N/N1CCCCC1 | -76.9*
COc1ccc2c(CC(=O)Nc3ncc(C)s3)coc2c1 | -133.2*
COc1ccc(C(=O)NCC(=O)c2ccccc2)cc1 | -101.7*
CCN(CC(=O)NCc1ccc(F)cc1)C(=O)/C=C/c1ccc(OC)c(S(=O)(=O)NC(C)C)c1 | 63.2
O=C(Nc1ccccc1)c1cc2ccccc2o1 | -112.1*
Nc1cccc(-c2nc3ccc(C(=O)c4ccccc4)cc3[nH]2)c1 | -276.3*
COc1cc(/C=N/NC(=O)Nc2cccc3nsnc23)cc(OC)c1OC | -89.0*
CN(c1cccc(NC(=O)Nc2cccc(Cl)c2)c1)S(C)(=O)=O | -91.6*
O=C1CCC(=O)N1CCCCCc1nc(-c2ccccc2)no1 | -103.8*
O=C(NCCCc1ccccn1)C1CCC(=O)N(Cc2cccc(F)c2)C1 (stereo not given) | -116.7*
O=C(O)CC1=C(Nc2ccccc2)C(=O)N(c2ccccc2)C1c1ccc(Br)cc1 (stereo not given) | -104.5*
CSc1nsc(SCC(=O)Nc2ccccc2F)n1 | -62.6*
O=C(c1ccc(Br)cc1)C(CN1CCOCC1)c1ccccc1 (stereo not given) | -152.2*
CC(C)COC(=O)/C(C#N)=C/c1cn(Cc2ccccc2)c2ccccc12 | 79.5
O=C(NN=C1c2ccccc2-c2ccccc21)c1ccccn1 | -133.7*
COc1ccc2c(c1OC)C(=O)N(c1cccc(C(F)(F)F)c1)C2 | -192.3*
Cc1ccc2nc(-c3ccsc3)c(NC3CCCC3)n2c1 | -64.5*
Fc1ccc(-c2ccc(CNCc3ccccn3)o2)cc1 | -91.2*
O=C(Oc1c(CN2CCOCC2)cc(Cl)c2cccnc12)c1ccccc1F | 105.8
Cc1cnc(NCCc2ccccc2)s1 | -63.1*
CCOC(=O)CCSc1nc(C)c2cc(C)ccc2n1 | -86.6*
CN(C)c1ccc(/C=N/n2ncc3ccccc32)cc1 | -290.0*
SMILES | aSyn UTR act
CCC(C)NC(=S)Nc1ccc2nc(N3CCN(CC)CC3)cc(C)c2c1 (stereo not given) | -94.7*
COc1ccc(C(C#N)N2N=C(c3ccccc3)CC2c2ccccc2)cc1OC (stereo not given) | -182.4*
COc1ccc(/C=C\C(=O)Oc2cccc(/C=N/NC(=O)Cc3ccc(OC)c(OC)c3)c2)cc1 | -86.6*
O=C1N=C(N2CCCCC2)S/C1=C\c1ccc(Br)cc1 | -128.1*
NC(=O)Cn1c(=O)n(Cc2ccco2)c(=O)c2c3c(sc21)CCCCC3 | -79.8*
N#CC1=C(N)Oc2cc(N)ccc2C1c1cccc(Br)c1 (stereo not given) | 118.8
O=C(COC(=O)/C=C/c1ccccc1Cl)NCCNC(=O)COC(=O)/C=C/c1ccccc1Cl | -63.0*
Oc1ccccc1-c1cc(-c2ccc(F)cc2)n[nH]1 | -127.6*
CCC(C)c1ccc(OCc2ccc(C(=O)O)o2)cc1 (stereo not given) | -86.0*
Cc1ccc(Cn2ccc(C3CC3)n2)cc1 | -101.4*
CCOc1ccc(NC(=O)c2ccc(F)cc2F)cc1 | -103.3*
Cc1csc(NC(=O)c2cccc(C)c2C)n1 | -154.9*
COCC(=O)N/N=C\c1ccccc1OC/C=C/c1ccccc1 | -94.8*
c1ccc(-c2nc(-c3cccnc3)cs2)cc1 | -108.6*
O=C(CCS(=O)(=O)c1ccccc1)N(CCCN1CCOCC1)c1nc2ccc(F)cc2s1 | -131.7*
O=C(COc1ccc(F)cc1Br)N1CCc2ccccc21 | -86.0*
COc1ccc(-c2cc(=O)c3ccccc3s2)cc1 | -248.0*
